# In all, about 310,000 compounds went through this assay and about 3,800 (1.2%) were called active.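 Rule for the calls: active = ratio B-score over 3 SD below the library mean, with starting fluorescence within 5 SD of its mean; inactive = the rest, inconclusive results apart.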 The sample as a whole holds a higher share of actives than the screen did.
# Biological target: Potassium channel subfamily K member 9 (Homo sapiens) (UniProt Q9NPC2)
# Assay: KCNK9 potassium channel inhibitors, primary screen, HEK293 cells, thallium flux (AID 488922);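 for B-score: negative B-score means less thallium flux so channel inhibition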
# Details: HEK293 KCNK9, FluxOR thallium flux fluorescence, at 10 µM; active compounds read low
# Chain of Potassium channel subfamily K member 9 (Homo sapiens) (Q9NPC2 whole entry, looked up): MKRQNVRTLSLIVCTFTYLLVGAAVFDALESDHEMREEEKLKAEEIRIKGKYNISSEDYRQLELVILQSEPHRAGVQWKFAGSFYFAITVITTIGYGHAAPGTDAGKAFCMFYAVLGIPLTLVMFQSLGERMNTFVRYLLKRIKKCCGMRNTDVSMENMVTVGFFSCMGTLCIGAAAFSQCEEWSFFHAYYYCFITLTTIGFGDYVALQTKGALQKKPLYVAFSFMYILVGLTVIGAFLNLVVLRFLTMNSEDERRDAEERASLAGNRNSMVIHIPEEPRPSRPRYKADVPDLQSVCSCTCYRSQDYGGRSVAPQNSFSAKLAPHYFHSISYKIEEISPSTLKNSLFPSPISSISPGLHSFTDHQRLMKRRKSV
row,Structure (SMILES),B-score
1,CN(C)CC1CCCCC1OC(=O)c1ccc(Cl)c(Cl)c1 (stereo not given),inactive
2,CCOC(=O)c1c(C)c(C(=O)N2CCC3(CC2)OCCO3)c(C)n1CC,inactive
3,COc1cc(Cn2c(N)c(C(=O)NCc3ccco3)c3nc4ccccc4nc32)cc(OC)c1OC,inactive
4,CC1=C2C(=O)C3C(CC=C4CC(OC5OC(O)C(O)C(O)C5CO)CCC43C)C2CCC12OC1CC(C)CNC1C2C (stereo not given),inactive
5,CCCCCCCCCCCCn1ccc(=N)cc1,-10.8 (active)
6,CCCCn1c(O)c(C(CC)=NCc2ccco2)c(=O)[nH]c1=O,inactive
7,Cc1ccc(-c2nc3ccccc3c(=O)n2-c2ccc(Br)cn2)cc1,inactive
8,C=CCN1C(=O)NC(=O)/C(=C/c2ccc(OCC(=O)Nc3ccc(C)cc3)cc2)C1=O,inactive
9,CCCCCCN=C(CC)c1c(O)n(CCCC)c(=O)[nH]c1=O,-12.7 (active)
10,CCOC(=O)C1SC2(C(F)(F)C(F)F)CC1(O)c1c(c(OC)c3occc3c1OC)O2 (stereo not given),-8.55 (active)
11,O=C(O)CCn1cc(C=C2C(=O)NC(=S)NC2=O)c(-c2cccc(Br)c2)n1,inactive
12,CCOP(=O)(OCC)C(NC(=O)c1ccc(OC)cc1)C(Cl)(Cl)Cl (stereo not given),inactive
13,COC(=O)C1=C(c2cc3ccccc3s2)C[C@@H]2CC[C@H]1N2C(=O)NC(C)C,inactive
14,CCN1CCN(c2nc3c(c(=O)[nH]2)CCC3)CC1,inactive
15,NC(=O)Nc1cccc(C(F)(F)F)c1,inactive
16,O=C1CC(=O)N(Cc2ccccc2)C(=O)N1CCCCCCN1C(=O)CC(=O)N(Cc2ccccc2)C1=O,inactive
17,CCN(CC)C(=O)Oc1ccc(NC(=O)N2CCOCC2)cc1,inactive
18,CC(C)(C)c1ccc(CN2C(=O)CN=C(c3ccccc3)c3ccccc32)cc1,-12.7 (active)
19,CCC(=NCCCO)c1c(O)n(-c2ccc(OC)cc2)c(=O)[nH]c1=O,inactive
20,CCOP(=S)(OCC)C(O)CCCCCn1c(=O)c(F)cn(C2CCCO2)c1=O (stereo not given),inactive

# Source: PubChem BioAssay AID488922 (Johns Hopkins Ion Channel Center, 2010)
